From ChEMBL document CHEMBL4513216, “Probing the Open Global Health Chemical Diversity Library for Multistage-Active Starting Points for Next-Generation Antimalarials” (ACS Infect Dis, 2020)
Hit rate of the full screen: of about 69,000 compounds, about 8,600 (12%) showed an effect of 50% or more. This excerpt belongs to a sample that is enriched for strong results.

test system: Plasmodium berghei; assay: Screen against P. berghei liver stage (PbLuc), transformed with Luciferase, at 10uM; format: functional, HepG2; conditions: tested at 10 uM

SMILES | INHIBITION [%]
COc1ncccc1NC(=O)N(Cc1ccco1)C1CC1 | -18
Cc1ccc(NC(=O)NC(C)(C)c2noc(C)n2)cc1 | 13.6
CSc1ccc(NC(=O)Nc2ccc3c(c2)N(S(C)(=O)=O)CC3)cc1 | 49
Cc1nc2c(c(N(C)C)n1)CCN(C(=O)CN1CCC(O)CC1)C2 | 45.3
COCCN1CCCCC12CC(=O)N(c1ccccc1OC)C2 (stereo unspecified) | 93.7
Cc1ccc(CN(CCN(C)C)C(=O)Nc2ccc(C)c(C#N)c2)s1 | 60
COc1ccc2c(c1)OCC(Cc1ccc(C)nc1N)C2 (stereo unspecified) | 57.2
CC(=O)N1CCN(C2CCCCc3ccccc32)CC1 (stereo unspecified) | -1.16
Cc1cn2cc(-c3nc4c([nH]3)CCCNC4=O)nc2s1 | -54.3
CCC(CO)NCc1ccc(-c2ccccc2)o1 (stereo unspecified) | 50.8
CN(Cc1nc2ccccc2c(=O)[nH]1)C[C@@H]1CCCN2CCCC[C@H]12 | 42.6
CC(NC(=O)CCn1cccn1)c1cccs1 (stereo unspecified) | 61.5
Cc1nc(CO[C@@H]2CN(Cc3cccs3)[C@@H]3COC[C@@H]32)cs1 | -33.3
c1cnnc(N[C@@H]2CC[C@@H]3CN(Cc4ccc5[nH]ccc5c4)C[C@@H]32)c1 | 27.2
Cc1cc(C2CCC2)nc(NCC(C)(C)N2CCOCC2)n1 | 9.52
Cc1nc(-c2cn(CCN)nn2)n(-c2ccc3c(c2)CCC3)n1 | 56.5
O=C(NCCCn1cccn1)c1nc2ccccc2[nH]1 | 15.7
O=C(Cc1ccc2c(c1)OCCO2)NC1CC1 | -60.4
CC1CCCCN1C(=O)c1ccn(COc2ccc(F)cc2)n1 (stereo unspecified) | -3.11

SMILES | INHIBITION [%]
CC(C)c1nc(COc2cccc3c2NC(=O)CO3)cs1 | 79.1
CNC(=O)CN(C)C(=O)c1cc(Cl)c(Cl)n1C | 37.1
Cc1ccc(S(=O)(=O)N(C)Cc2cnccn2)cc1N(C)C | 26
CCc1nnc(Nc2cccc(C3CCN(C(=O)CN(C)C)CC3)n2)s1 | 22
CCc1nc(CN2CCOC(Cn3nc(C)cc3C)C2)no1 (stereo unspecified) | -0.219
CS(=O)(=O)NC[C@H]1OC[C@@H]2CCN(Cc3ccc(F)cc3)C[C@@H]21 | -16.2
Cc1nccn1CC1CCN(C(=O)c2cccs2)CC1 | 14.2
O=C1CCCC2=C1C(c1ccco1)C1C(=O)NN=C1N2 (stereo unspecified) | 36.3
CC(C)c1cc(CSCCC(=O)O)no1 | -46.4
CN(C)C(=O)N1CC2(CCOCC2)c2cc(NC(=O)CCO)ccc21 | 45.2
COc1ccc(-c2cnc(N)nc2C2CCCNC2)cc1 (stereo unspecified) | 23.9
CCOC1CCN(C(=O)NCc2ccc(CN3CCOCC3)cc2)CC1 | 61.8
CCOc1ccccc1CNCC1CCN(CC(C)O)CC1 (stereo unspecified) | 28.7
CNC(=O)N1CCc2cc(C(=O)NCC3CC3)c(NC(C)C)nc2CC1 | -114
Cc1cccc(C2CCN(S(=O)(=O)c3cn(C)cn3)CC2)n1 | -41.8
O=C(CCc1cccc(Cl)c1)NS(=O)(=O)Cc1ccon1 | 35.1
CCN(CC)c1ncc(Cl)c(C(=O)NC2CC2)n1 | 57.3
O=C(CCc1ccsc1)NCc1ccnc(OC2CCOCC2)c1 | -8.91
CCN(C(=O)CN1CCn2c(C)nnc2C1)C1=CCCCC1 | -6.46

SMILES | INHIBITION [%]
Cc1ccc2c(c1)SCC(=O)N2Cc1noc(C2CCCO2)n1 (stereo unspecified) | 14.9
CCN(CC)C(=O)c1c(Br)cnn1CC | 29.3
c1cnc(N2CCC3(CCN(CC4CCOC4)CC3)CC2)nc1 (stereo unspecified) | 15.6
Cc1nn(Cn2ccc(C(=O)N3CCCCCC3)n2)c(C)c1Cl | 26.9
CN1CCN(C2CCN(C(=O)CCC3CCCC3)CC2)CC1 | 29.8
CC(C)n1c(=O)c2ccccc2n(CCN(C)C)c1=O | -0.29
CC(=O)N1CCC(NC(=O)CN2CCCc3c(F)ccc(C)c32)CC1 | 9.16
Cc1ccc(OCC(=O)NS(=O)(=O)c2cccnc2)cc1C | 1.48
CC(c1ccccc1)N(C)C(=O)CN1CCN(c2cnccn2)CC1 (stereo unspecified) | 47.2
O=C(c1ncn2c1CNS(=O)(=O)c1ccccc1-2)N1CCCCC1 | 7.24
Cc1ccc(CN(CCCn2ccnc2)Cc2cnc(N(C)C)nc2)s1 | -16.5
COC(=O)N1CCCC(C(=O)NCCc2c[nH]c3cc(C)ccc23)C1 (stereo unspecified) | 47.9
CN(Cc1nc(-c2ccoc2)no1)C1CCCN(c2cccnn2)C1 (stereo unspecified) | 7.12
COC(=O)c1cccc(C(=O)N2CCN(c3cc(C)ccc3C)CC2)n1 | -19.4
COc1ccnc(N2CCN(C(C)c3nc(C)no3)CC2)n1 (stereo unspecified) | 22.6
COc1ccc(-n2nnc(C(=O)NC(C)C)c2C2CC2)cc1 | 40.1
Cc1ccc(CN2CCN(Cc3ccncc3)CC2=O)cc1 | 50.3
O=C1CCC2(CCCN(C(=O)Cc3cccnc3)C2)N1 (stereo unspecified) | 0.112
